Our source for the Tm shift relative to glycine control values is PubChem BioAssay AID1259313 (Sanford-Burnham Center for Chemical Genomics, 2017).

Structures are written as SMILES. Screen size: about 340,000 compounds; about 8,500 (2.5%) were called active. What follows is part of a selection rich in actives, with near analogues and random picks from the rest. Unmarked numbers belong to inactive results.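 The calls were made as follows: active = melting temperature shift of at least 10% of the positive control shift, at one fixed dose; inactive = the rest.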

The subject of this assay is Glutamate receptor ionotropic, NMDA 3A (GRIN3A) ligand-binding domain. The assay can be described thus: binders of NR3A ligand-binding domain, primary screen, biophysical, differential scanning fluorimetry, uHTS (AID 1259313). Particulars: NR3A LBD differential scanning fluorimetry, at 25 µM, active compounds read high, 0% = protein alone, 100% = glycine-bound protein.
In the case of `CC(=O)Nc1ccc(CN2CCC(Oc3ccc(C(=O)N4CCCC4)cc3)CC2)cc1`, the Tm shift relative to glycine control was 0.37%.

On to `COc1cc(CO)c(C2(CO)CCCC2)cc1OC`, for which the Tm shift relative to glycine control was -9.65%.

Consider `COc1cc(/C=N/O)cc(Br)c1OCc1cccc(Cl)c1`, for which the Tm shift relative to glycine control was 9.46%.

With `Cc1cccc(Cn2c(N3CCN(c4ccccc4)CC3)nc3c2c(=O)n(C)c(=O)n3C)c1`, the Tm shift relative to glycine control is -1.11%.

As to `O=C(NCc1ccccn1)C1CCN(S(=O)(=O)c2ccc(Br)cc2)CC1`, the Tm shift relative to glycine control was -1.11%.

Consider `O=C(Nc1ccc(CSc2ccccc2)cc1)c1ccc(CN2CCOCC2)cc1`, for which the Tm shift relative to glycine control is -2.35%.

For the compound `COc1ccc(C(=O)Oc2cc(/C=N/NS(=O)(=O)c3ccc(C)cc3)ccc2OC)cc1`, the Tm shift relative to glycine control is 14.3% (active).

With `Cc1ccc(NC(=O)CC2C(=O)N(Cc3ccccc3)C(=S)N2NC(=O)c2cccc(F)c2)c(C)c1` (stereo not given), the Tm shift relative to glycine control is 19.1% (active).

As to `Cc1nn(Cc2ccccc2)c(C)c1CNC(=O)c1ccc(F)c(S(=O)(=O)N2CCOCC2)c1`, the Tm shift relative to glycine control was 0.42%.

As to `C=CCn1c(SCc2ccc(C(=O)NCCO)cc2)nc2ccccc2c1=O`, the Tm shift relative to glycine control was -2.22%.

With `C/C(Cc1ccccc1)=N\NC(=O)CNC(=O)c1ccc2c(c1)OCCO2`, the Tm shift relative to glycine control is 12.5% (active).

Regarding `COc1ccc(C2C(C#N)=C(N)Oc3cc(N)ccc32)cc1OC` (stereo not given), the Tm shift relative to glycine control was -4.08%.

For `COc1ccccc1N1CC(C(=O)Nc2nnc(SCC(=O)NCC3CCCO3)s2)CC1=O` (stereo not given), the Tm shift relative to glycine control was 0.09%.

With `Cc1ccc(C(=O)Nc2ccc(NC(=O)c3cccs3)cc2)c(C)c1`, the Tm shift relative to glycine control was 28.3% (active).

In the case of `CCOc1ccccc1NC(=O)Cn1ncc2ccc([N+](=O)[O-])cc21`, the Tm shift relative to glycine control was 1.06%.

On to `Cc1ccc(CNC(=O)CCS(=O)(=O)c2ccc3c(c2)CC(C)N3C(=O)C2CC2)o1` (stereo not given), for which the Tm shift relative to glycine control is -0.09%.

With `CC(C)(C)NC(=O)NC(=O)COC(=O)C1c2ccccc2Oc2ccccc21`, the Tm shift relative to glycine control is -5.02%.

With `CCN1CC(CN(C)Cc2nc(-c3ccc(Cl)cc3)no2)CC1=O` (stereo not given), the Tm shift relative to glycine control was -0.89%.

For `O=c1c2cc(Br)ccc2nc(-c2cccc(Cl)c2)n1O`, the Tm shift relative to glycine control is -8.87%.

`CC(C)NC(=O)C(=O)NCCCOC(C)C`: the Tm shift relative to glycine control was 18.7% (active).

As for `Cc1ccc(NC(=O)CSCC(=O)Nc2sccc2C#N)cc1`, the Tm shift relative to glycine control was -2.55%.

With `CCCC(=O)N(CCN1CCOCC1)c1nc2ccc(OCC)cc2s1`, the Tm shift relative to glycine control was -6.33%.

Take `COc1cc(/C=N/NC(=O)CCc2n[nH]c(=O)[nH]c2=O)ccc1O`: the Tm shift relative to glycine control was 0.39%.

As for `CCOC(=O)Cc1csc(NC(=O)COc2ccc3c(C)cc(=O)oc3c2)n1`, the Tm shift relative to glycine control is -1.92%.

`Cc1cc(C)cc(NC(=O)C(c2ccccc2)N2CCN(CC(=O)N3CCCC3)CC2)c1` (stereo not given): the Tm shift relative to glycine control was -1.19%.
